Data published in PubChem BioAssay AID1566 (Sanford-Burnham Center for Chemical Genomics, 2009).
The campaign covered roughly 290,000 compounds. About 1,800 (0.62%) were called active. The full list was thinned out, with actives kept by preference. A number with no mark means an inactive call. Rule as the data show it: active = inhibition above about 50%; inactive = the rest.

Assay: NOD2 signaling inhibitors, cell-based, luminescence, uHTS, HEK293 (AID 1566)
Details: HEK293 NOD2/NF-kB luciferase reporter, at 4 µM, active compounds read high
`CCOC(=O)N1CCN(C(=O)c2ccc(Cn3c(=S)[nH]c4cc(C(=O)OC)ccc4c3=O)cc2)CC1` gave an inhibition of 24.9%. Compound `C/C(=N\NC(=O)c1ccc(COc2ccccc2)cc1)c1ccncc1` has an inhibition of -1.5%. `O=c1oc2ccc(Cl)cc2cc1-c1nnc(Nc2cccc(C(F)(F)F)c2)s1` showed an inhibition of 9%. In the case of `O=C(Cc1ccccc1)NNC(=O)C1CC=CCC1` (centres undefined), the inhibition is reported as 5.2%. Compound `O=C(/C=C/c1ccccc1)NC(=S)NNC(=O)c1cnccn1` has an inhibition of 20.5%. `O=C(CN1C(=O)c2ccccc2S1(=O)=O)c1ccc(O)c(O)c1` showed an inhibition of 42.4%. Compound `CCc1nnc(NC(=O)c2ccc(S(=O)(=O)N3CCc4ccccc4C3)cc2)s1` has an inhibition of 25.4%. `COC(=O)c1ccc2nc(NC(=O)C(C)(C)C)sc2c1` gave an inhibition of -3.1%. For `CCCCNC(=O)c1cn(CC)c2ccc(S(=O)(=O)N3CCCCCC3)cc2c1=O`, the inhibition was -6.4%. `Cc1ccc2nc(-c3ccc(O)c(O)c3)cn2c1` showed an inhibition of -51.7%. With `COc1ccc(S(=O)(=O)N(C)C(C)CCc2ccco2)cc1` (centres undefined) the inhibition was -3.3%. For `CCOC(=O)N1CCN(C(=O)c2ccc(Cn3c(=S)[nH]c4cc(OCC)c(OCC)cc4c3=O)cc2)CC1`, the inhibition was 43.9%. In the case of `COCCn1c(C)cc(C2=NNC(=NC(C)(C)C)SC2)c1C`, the inhibition is reported as 4.6%. In the case of `Cc1ccccc1Nc1ccc2nonc2c1[N+](=O)[O-]`, the inhibition is reported as 17.9%. Work on `COc1ccc(-c2nc(CSCC(=O)NCc3ccco3)c(C)o2)cc1` yielded an inhibition of -2%. In the case of `CN(C1=C(NC(=O)c2ccccc2)C(=O)c2ccccc2C1=O)C1CCS(=O)(=O)C1` (centres undefined), the inhibition is reported as -12.3%. For `O=C(O)c1cccc(-c2ccc(/C=C3/SC(=Nc4ccccc4)N(Cc4cccnc4)C3=O)o2)c1`, the inhibition was 53.1% (active). For `COc1cc(/C=C2\SC(=O)N(CC(=O)Nc3cccc(C)c3)C2=O)cc([N+](=O)[O-])c1O`, the inhibition was 1.5%. `O=C1OCCC1Sc1nnc(-c2ccc3c(c2)OCO3)o1` (centres undefined) showed an inhibition of 28%. In the case of `Nc1nonc1C(=O)N/N=C/c1ccc(-c2cccc([N+](=O)[O-])c2)o1`, the inhibition is reported as 19.7%. With `Cc1cc(-n2c(C)cc(C(=O)CSc3ncnc4ccccc34)c2C)no1` the inhibition was 52.3% (active). With `CCCCCN1C=CC(=C2C(=O)c3ccccc3C2=O)C=C1` the inhibition was 73.5% (active). For `COc1ccc(C(=O)N2CCC(n3nccc3NC(=O)C3CC3)CC2)c(OC)c1OC`, the inhibition was 12.7%. In the case of `CC(C)CC(NC(=O)OC(C)(C)C)C(=O)NC(C(=O)N1CCCC1C(N)=O)C(C)C` (centres undefined), the inhibition is reported as 4.1%. Work on `COCc1cc(C)nc(SCC(=O)Nc2ccc(N3CCOCC3)cc2)c1C#N` yielded an inhibition of 5%. With `Cc1ccccc1-n1nnnc1SC1CCOC1=O` (centres undefined) the inhibition was 5.6%. For `Cc1ccc(CCNC(=O)C23C[C@H]4C[C@@H](C2)CC(n2nnc(C)n2)(C4)C3)cc1`, the inhibition was 8.2%. Compound `CNC(=S)N/N=C/c1c(C)c(C(=O)c2ccc(F)cc2)n2ccccc12` has an inhibition of 25.2%. Work on `O=C(CN1C(=O)NC2(CCCC2)C1=O)N1CCN(S(=O)(=O)c2ccccc2Br)CC1` yielded an inhibition of 3.9%. `Oc1ccc2ccccc2c1/C=N/c1nccs1` showed an inhibition of -2.7%. In the case of `CCCn1c(=O)c(Cc2ccccc2)c(O)c2ccccc21`, the inhibition is reported as 6.4%. For `Cc1nc(SCc2ccc(C(=O)O)cc2)nc2c1CCCC2`, the inhibition was 54.6% (active). `Cc1ccc(/C=C(/NC(=O)c2ccccc2)C(=O)NC(Cc2c[nH]c3ccccc23)C(=O)O)cc1` (centres undefined) showed an inhibition of 9.4%. `CCN(CC)c1ccc2cc(C(C)=O)c(=O)oc2c1` gave an inhibition of -9.9%. For `CN(C(=O)c1cnc(N2CCN(c3ncccn3)CC2)c2ccccc12)c1ccc(Cl)cc1`, the inhibition was 15.1%. Work on `COc1ccc(S(=O)(=O)N/N=C\c2ccc3c(c2)OCO3)cc1` yielded an inhibition of 29.5%. With `COc1ccc(Cn2c(C3CC3)nc3ccc(NC(=O)c4ccco4)cc3c2=O)cc1` the inhibition was -43.8%. Work on `COc1ccc(-c2noc(CCC(=O)O)n2)cc1` yielded an inhibition of 11.3%. `O=C(O)CSc1ncnc2sc(-c3ccccc3)cc12` gave an inhibition of 15.1%. Compound `Cn1ccnc1C(=O)c1ccc(S(=O)(=O)N2CCCC2)cc1` has an inhibition of 14.8%. Compound `Cc1ccsc1/C=N/NC(=O)C1CC(=O)N(c2ccc(F)cc2)C1` (centres undefined) has an inhibition of 16.6%. For `Cc1ccc(C)c(C(=O)CSc2n[nH]c(-c3ccncc3)n2)c1`, the inhibition was 11%. For `COc1ccc(-c2nc(C#N)c(N3CCN(c4cccc(Cl)c4)CC3)o2)cc1OC`, the inhibition was 0.1%. For `C/C(=N/NC(=O)Cc1c(C)[nH][nH]c1=O)c1ccc(O)cc1`, the inhibition was -3%. For `CCC(C)(C)C1CCC2(CC1)NC(=O)N(CC(=O)N(C)CC(=O)Nc1ccccc1C(F)(F)F)C2=O` (centres undefined), the inhibition was 52.8% (active). Work on `Cc1ccc(CSC2=NCCN2C(=O)c2ccc(S(=O)(=O)N(C)C)cc2)cc1` yielded an inhibition of -5%. In the case of `Cc1ccc(C(=O)NNC(=O)CCN2C(=O)C3CCCCC3C2=O)cc1` (centres undefined), the inhibition is reported as 11.6%. For `CCC(=O)Nc1cc2nn(-c3ccccc3)nc2cc1Cl`, the inhibition was -189%. In the case of `c1ccc(CNc2ncnc3ccccc23)cc1`, the inhibition is reported as 55.3% (active). In the case of `Cc1ccc(NC(=O)N(Cc2ccco2)Cc2cc3cc(C)cc(C)c3nc2Cl)cc1`, the inhibition is reported as -17.3%. With `O=C(COc1ccccc1)Nc1nc(-c2ccc(S(=O)(=O)N3CCOCC3)cc2)cs1` the inhibition was 25.3%. `N#Cc1c(NCCN)nc(-c2ccccc2)c2c1CCCC2` gave an inhibition of 10.4%. Work on `COC(=O)C1=C(C)N(CCc2ccc(OC)cc2)C(=O)C1` yielded an inhibition of -0.9%. Work on `O=C(NCC1CCCN(C(=O)NCc2ccccc2)C1)c1ccc2c(c1)OCO2` (centres undefined) yielded an inhibition of -0.6%. `CCCOc1ccc(/C=N/Nc2ccccc2[N+](=O)[O-])c(OCCC)c1` gave an inhibition of 30.3%. For `COC(=O)Cc1ccc(NC(=O)c2ccc(C(C)(C)C)cc2)cc1`, the inhibition was 70.7% (active). `CSc1ncc(Cl)c(C(=O)Nc2c(C)cccc2C)n1` gave an inhibition of -5.2%. `CCOC(=O)C(=CNc1ccc(NC2=NCC(C)(C)S2)cc1)C(=O)OCC` showed an inhibition of 34.9%. Compound `COc1ccc(NC(=O)CSc2ncnc3c2sc2ccccc23)c(OC)c1` has an inhibition of -3.6%. Compound `CCc1sc(NC(C)=O)nc1-c1ccccc1` has an inhibition of -49.5%. Work on `O=C(CSc1nc2ccccc2s1)CSc1nc2ccccc2s1` yielded an inhibition of 4.4%. `Cc1cccnc1NC(=O)CCNC(=O)c1ccccc1Cl` gave an inhibition of -22.7%. Compound `CC(=O)Nc1ccc(NC(=O)CSc2nc3c([nH]c4ccccc43)c(=O)n2-c2ccccc2F)cc1` has an inhibition of 34.3%. In the case of `COc1cc(/C=C2\COC/C(=C\c3ccc(O)c(OC)c3)C2=O)ccc1O`, the inhibition is reported as 2%. `CCOC(=O)c1sc2cccc(Cl)c2c1N` gave an inhibition of 10.6%. For `C=C(C)COc1ccc2c(C)c(CC(=O)N3C[C@H]4C[C@@H](C3)c3cccc(=O)n3C4)c(=O)oc2c1C`, the inhibition was 51.9% (active). With `Cc1ccc2nc(NC(=O)c3ccccn3)sc2c1` the inhibition was 76.3% (active). `COc1ccccc1N1CCN(C(=O)c2cc(C(=O)N3CCN(c4ccccc4OC)CC3)cc([N+](=O)[O-])c2)CC1` showed an inhibition of 3.5%. In the case of `CN=c1scc(-c2cccs2)n1/N=C/c1ccccc1O`, the inhibition is reported as 88.7% (active). For `Cc1nc(N2CCN(c3ccccn3)CC2)c2c(C)c(C(=O)Nc3ccc(Cl)cc3)sc2n1`, the inhibition was 15.9%. Work on `O=C(NCc1ccccc1F)C1CCCN1C(=O)Nc1cccc(F)c1` (centres undefined) yielded an inhibition of -1.7%. For `CC(Sc1nnc(N)s1)C(=O)Nc1nccs1` (centres undefined), the inhibition was -1.1%. For `CCCCN=C1NN=C(c2ccc3c(c2)OCCO3)CS1`, the inhibition was -57.3%. With `COc1ccc2cc3cc(C(=O)NCCC(C)C)oc3nc2c1` the inhibition was 10.4%. Work on `CCOC(=O)N/N=C/c1c(C)nn(-c2ccccc2Cl)c1Cl` yielded an inhibition of -45.5%. `Cc1ccc(N=C2C(=O)Nc3ccccc32)cc1` gave an inhibition of 4%. Compound `CCCc1nc2ccccc2c(=O)n1CCc1ccccc1` has an inhibition of -5.9%. With `Cc1ccc(C(=O)NCCNc2ccc([N+](=O)[O-])cc2C(F)(F)F)cc1` the inhibition was 16.4%. With `CC(=C/c1ccccc1)/C=N/Nc1nc(N2CCOCC2)nc(N2CCOCC2)n1` the inhibition was -9.3%. Work on `COc1ccc(CNC2CCSc3ccccc32)cc1OC` (centres undefined) yielded an inhibition of 23.3%. Work on `O=C(Nc1ccc(N2CCN(C(=O)c3ccccc3)CC2)cc1)c1ccc2c(c1)OCCO2` yielded an inhibition of 38.7%. Work on `COc1cc(NC(=O)CCS(=O)(=O)c2ccc3c(c2)n(C)c(=O)c(=O)n3C)cc(OC)c1` yielded an inhibition of -1.3%. In the case of `COc1ccc2c(c1)N(C(=O)CN1C(=O)C3CCCCC3C1=O)C(C)(C)C=C2C` (centres undefined), the inhibition is reported as -4.7%. `CCC(C)[C@H](NC(=O)C1CC(=O)N(c2ccc(OC)cc2)C1)C(=O)N1CCCCC1` (some centres undefined) showed an inhibition of 12.9%. For `C#CC(=O)N(c1cc(OC)ccc1OC)C(C(=O)NC1CCCC1)c1cccs1` (centres undefined), the inhibition was 17%. In the case of `CC(C)Cn1c(=O)c(C(=O)Nc2ccccc2S(N)(=O)=O)c(O)c2ccccc21`, the inhibition is reported as 22.9%. `COc1ccc(NC(=O)C23CC4CC(C2)CC(n2cnc(Br)n2)(C4)C3)cc1OC` gave an inhibition of -17.8%. For `O=C(c1ccc(Cl)c([N+](=O)[O-])c1)N1CCCc2ccccc21`, the inhibition was -7.5%. `CCCCCC(=O)N/N=C/c1ccc([N+](=O)[O-])o1` showed an inhibition of 28.5%. `COc1ccc(CNCCNC(=O)c2nonc2N)cc1OC` showed an inhibition of 11.4%. Work on `COc1ccc(/C(O)=C/c2nc3ccccc3n(-c3ccccc3)c2=O)cc1` yielded an inhibition of 24.8%. With `COCCCn1c(SCC(=O)Nc2ccc(NC(C)=O)cc2)nc2sc3c(c2c1=O)CCC3` the inhibition was 11.9%. Work on `Cc1ncc(CO)c(/C=N/NC(=O)c2ccc(O)cc2)c1O` yielded an inhibition of -8.9%. Compound `O=C(CNC(=O)C1CCCCC1)NCc1ccco1` has an inhibition of -3%.
